Source: PubChem BioAssay (NCATS)
Inconclusive results are not listed. A call without a number means that no potency is given here. Active and inactive are the calls of the source. The call rests on the fitted dose curve; in most records, active means well fitted curve in the direction sought with a large enough effect; inconclusive means small, poorly fitted or top-dose-only effect, or another doubt; inactive means no such curve, though single readings can be large; an effect the other way counts as inactive or inconclusive. Square brackets hold non-standard residues; d marks the D form. Peptide text beside a SMILES is read from it. ξ: configuration not given here. ξL = CC(C)CC(N)C(=O)O

Tests used:
[1] = OV-KATE Cancer Cell Toxicity qHTS against the NCATS CANVASS Library (AID 1347345)
Procedure, shortened: (§1)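 1000 cells/well seeded and rested 4 h at 37 °C before pin transfer of compounds in an 11-pnt series. Exposure 72 h at 37 °C/5% CO2; viability by CellTiter-Glo luminescence after 15 min at room temperature.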

[2] = HPAF-II Cancer Cell Toxicity qHTS against the NCATS CANVASS Library (AID 1347346); further: nearly all actives have a fitted effect of over 55% in size; further: potency means the concentration at half of the fitted maximal effect
Procedure, shortened: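 Cytotoxicity read-out was CellTiter-Glo luminescence after 72 h at 37 degrees C exposure of HPAF-II cells (1000/well) to compounds in an 11-point titration.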

[3] = Panc-1005 Cancer Cell Toxicity qHTS against the NCATS CANVASS Library (AID 1347349); further: series mostly up to about 38 µM; nearly all actives have a fitted effect of over 60% in size
Procedure, shortened: as §1

[4] = SW1088 Cancer Cell Toxicity qHTS against the NCATS CANVASS Library (AID 1347350); further: nearly all actives have a fitted effect of over 75% in size; further: potency means the concentration at half of the fitted maximal effect
Procedure, shortened: as §1

[5] = UWB1.289-WTBRCA1 Cancer Cell Toxicity qHTS against the NCATS CANVASS Library (AID 1347354)
Procedure, shortened: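 Toxicity was measured as CellTiter-Glo luminescence after 72 h exposure to an 11-point compound series. Compound was added to 1000 cells/well 4 h after seeding.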

[6] = SDT Cancer Cell Toxicity qHTS against the NCATS CANVASS Library (AID 1347365); further: nearly all actives have a fitted effect of over 60% in size; further: potency means the concentration at half of the fitted maximal effect
Procedure, shortened: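 Cytotoxicity taken from CellTiterGlo ATP luminescence after 72 hr at 37C, 5% CO2. Canine glioma line SDT, 500 cells/well, treated at 11 concentrations; bortezomib dose series as control.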

[7] = G06 Cancer Cell Toxicity qHTS against the NCATS CANVASS Library (AID 1347368); further: nearly all actives have a fitted effect of over 60% in size; further: potency means the concentration at half of the fitted maximal effect
Procedure, shortened: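 Viability measured by CellTiterGlo ATP luminescence after 72 hr at 37C, 5% CO2. Canine G06 glioma cells plated at 500/well. Compounds tested as 11-point qHTS titrations.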

[8] = MCF7 Cancer Cell Toxicity qHTS against the NCATS CANVASS Library (AID 1347369)
Procedure, shortened: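 MCF7, 500 cells/well; cpds 11-pt qHTS; 72 hr, 37C/5% CO2; CellTiterGlo ATP luminescence.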

[9] = qHTS for Hypoxia signaling pathway (HIF-1) antagonists against the NCATS CANVASS Library (AID 1347374); further: nearly all actives have a fitted effect of over 60% in size; further: potency means the concentration at half of the fitted maximal effect
Procedure, shortened: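 Antagonism scored as loss of CoCl2-driven (60 uM stock added) HRE beta-lactamase signal, read by CCF4 FRET at 460/530 nm. Compounds were tested in an 11-point series on ME-180 reporter cells for 17 hrs at 37C, with parallel CellTiter-Glo cytotoxicity.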

[10] = DH5-alpha competent E. coli microbial cell viability qHTS against the NCATS CANVASS Library (AID 1347377); conditions: outcome: dose series up to 46.1 µM unless noted
Procedure, shortened: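 Bacterial viability as ATP-dependent luminescence (BacTiter-Glo), read after overnight 37 °C exposure of DH5-alpha competent E. coli to compounds in 11-point titration.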

[11] = qHTS for Antimalaria activity screened against the NCATS CANVASS Library (AID 1347380);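 further: Plasmodium falciparum strain Dd2 asexual parasites grown in red blood cells; series mostly up to about 29 µM; nearly all actives have a fitted effect of over 40% in size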
Procedure, shortened: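 SYBR Green fluorescence at 485/535 nm was read 18 hr after lysis. This followed a 72 hr incubation at 37C in 5% O2, 5% CO2 of Dd2-infected erythrocytes (0.3% parasitemia, 2.5% final hematocrit) with compounds titrated over 11 concentrations.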

[12] = qHTS for inhibitors of ER calcium dysfunction: SERCaMP assay screened against the NCATS CANVASS Library (AID 1347393); further: nearly all actives have a fitted effect of over 40% in size; further: potency means the concentration at half of the fitted maximal effect
Procedure, shortened: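 qHTS in SH-SY5Y reporter cells: 16 h compound pretreatment, 4 h thapsigargin, then secreted Gaussia luciferase measured by luminescence.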

[13] = UWB1.289 Cancer Cell Toxicity qHTS against the NCATS CANVASS Library (AID 1347347); further: nearly all actives have a fitted effect of over 60% in size
Procedure, shortened: as §1

[14] = U-118MG Cancer Cell Toxicity qHTS against the NCATS CANVASS Library (AID 1347351)
Procedure, shortened: as §1

[15] = A2780 Cisplatin Sensitive Ovarian Cancer Cell Toxicity qHTS against the NCATS CANVASS Library (AID 1347353); further: nearly all actives have a fitted effect of over 60% in size
Procedure, shortened: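 Cisplatin-sensitive A2780 ovarian cells (750/well) received compound in 11 concentrations, and were incubated 72 h at 37 °C. ATP content was measured by ATPLite luminescence; bortezomib served as control.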

[16] = HPAF-II 24hr Apoptosis Induction qHTS against the NCATS CANVASS Library (AID 1347356)
Procedure, shortened: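 Caspase-Glo 3/7 luminescence, read after 15 min room-temperature development, measures apoptosis in HPAF-II cells treated 24 h at 37 degrees C with an 11-point concentration series; 500 cells/well; doxorubicin control.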

[17] = qHTS assay for small molecule disruptors of mitochondrial membrane potential screened against the NCATS CANVASS Library (AID 1347389)
Procedure, shortened: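 Mitochondrial membrane potential in HepG2: 1 h compound treatment (11-point concentration series), 30 min m-MPI dye at 37C, then dual fluorescence of J-aggregates (ex 540/em 590) and monomers (ex 490/em 535); lower red/green ratio indicates depolarization.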

[18] = qHTS for activators of Nrf2/ARE signaling pathway screened against the NCATS CANVASS Library (AID 1347391); further: nearly all actives have a fitted effect of over 60% in size
Procedure, shortened: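 Eleven-point qHTS, 16 h treatment of HepG2 cells carrying an ARE-driven beta-lactamase reporter; CCF4 ratio read (405 nm excitation, 460 and 530 nm emission), with CellTiter-Glo ATP luminescence for viability.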

[19] = Vero-766 cells viability qHTS against the NCATS CANVASS Library: Counterscreen for Zika virus inhibition assay (AID 1347394)
Procedure, shortened: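 Uninfected Vero 766 (African green monkey) cells, 1000/well, attached overnight, then exposed 72 h at 37C to compounds (11-point qHTS). Viability read by CellTiter-Glo luminescence; media-only wells served as 100% inhibition.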

[20] = qHTS for inhibitors of Wild type Zika virus screened against the NCATS CANVASS Library (AID 1347396);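 further: ATP luminescence of surviving cells so rescue from viral cell killing; series mostly up to about 46 µM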
Procedure, shortened: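 Vero 766 cells, 1000/well, o/n attach; cpds pin-transferred (11-pt qHTS); WT Zika added; 72 h, 37C, 5% CO2; CellTiter Glo lumi. Uninfected + vehicle = 100% inhibition.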

Row | SMILES | Potency [1] | Potency [2] | Potency [3] | Potency [4] | Potency [5] | Potency [6] | Potency [7] | Potency [8] | Potency [9] | outcome [10] | Potency [11] | Potency [12] | Potency [13] | Potency [14] | Potency [15] | outcome [16] | Potency [17] | Potency [18] | Potency [19] | outcome [20]
1 | COc1c(O)cc(O)c2c(=O)cc(-c3ccccc3)oc12 | inactive | inactive | inactive | inactive | inactive | inactive | inactive | inactive | 10.6 µM (active) | inactive | inactive | inactive |  |  |  |  |  |  |  | 
2 | COc1cc2ccc(=O)oc2c(O)c1O[C@@H]1O[C@H](CO)[C@@H](O)[C@H](O)[C@H]1O | inactive | inactive |  | inactive | inactive | inactive | 8.12 µM (active) |  | inactive | inactive |  |  | inactive | inactive | inactive | inactive | inactive | inactive | inactive | inactive
3 | C/C(=C\[C@@H](C)CC/C=C/CC/C=C/C(=O)O)[C@H](O)[C@H](C)C(=O)CCCC1CC(=O)NC(=O)C1 | inactive | 6.68 µM (active) |  | inactive | inactive |  |  | inactive | inactive | inactive | inactive | inactive |  | inactive | inactive | inactive | inactive | inactive | inactive | inactive
4 | CC[C@@H](C)[C@H]1NC(=O)C(CC(C)C)NC(=O)[C@@H](CC(C)C)NC(=O)[C@H](Cc2c[nH]c3ccccc23)NC(=O)CNC(=O)[C@@H](CC(N)=O)NC1=O (stereo partly drawn) (cyclo(GW[dL][ξL][dI][dN])) | inactive | inactive | inactive | 11.9 µM (active) | inactive | 16.6 µM (active) |  |  |  | inactive |  | inactive | inactive |  | inactive | inactive |  | inactive | inactive | inactive
5 | Cc1cc(O)cc2c1C(=O)c1c(O)cc(O)cc1C2=O | inactive | inactive | inactive | inactive | inactive | inactive | inactive |  | inactive | inactive |  | inactive | inactive | inactive | inactive | inactive | inactive | inactive | inactive | inactive
6 | C=CC(C)(C)C(=O)[C@@H](C)[C@@H]1CC[C@@](C)(C=C)O1 | inactive | inactive | inactive | inactive | inactive | inactive | inactive | inactive | inactive | inactive | inactive | inactive | inactive | inactive | inactive | inactive | inactive | inactive | inactive | inactive
7 | CC[C@@H]1C[C@@]2(CC)OC(=O)[C@@]3(CC)[C@H](CC)[C@@H]1[C@@H]23 | inactive | inactive | inactive | inactive | inactive | inactive | inactive |  | inactive | inactive |  | inactive | inactive | inactive | inactive | inactive | inactive | inactive | inactive | inactive
8 | C=C1[C@@]2(C)CC3C4(C)CCC(O)C(C)(C)C4CCC3(C)[C@]1(C(=O)OC)C(=O)C(C)(O)C2=O (some centres not stated) | inactive | inactive | inactive | inactive | inactive | inactive | inactive | inactive | inactive | inactive | inactive | 8.6 µM (active) | inactive | inactive | inactive | inactive | inactive | inactive | inactive | inactive
9 | CC(C)=CCCC(C)(O)[C@H]1CC=C(C)C(O)C1 (some centres not stated) | inactive | inactive | inactive | inactive | inactive | inactive | inactive | inactive | inactive | inactive |  | inactive | inactive | inactive | inactive |  | inactive | inactive | inactive | inactive
10 | C[C@@]12CCC[C@@](C)(C(=O)OP(=O)(O)OC[C@H]3O[C@@H](n4cnc5c(N)ncnc54)[C@H](O)[C@@H]3O)[C@H]1C[C@@H](O)[C@@]13C[C@@H](CC[C@@H]21)[C@](C)(O)C3 | inactive | 4.73 µM (active) | inactive | inactive |  |  | 14.8 µM (active) | inactive |  |  | inactive | inactive | inactive | inactive | inactive |  | inactive | inactive | inactive | inactive
